Our source for the binding signal values is publication PMC7862700, “An all-to-all approach to the identification of sequence-specific readers for epigenetic DNA modifications on cytosine”.

Holding throughout (experiment): DAPPL (digital affinity profiling via proximity ligation, sequencing); 10 mM Tris-HCl pH 7.5, 50 mM NaCl, 1 mM DTT, 4% glycerol, room temperature, 30 min; GST-TFs on glutathione beads, 16-mer random dsDNA library, 0.1% formaldehyde crosslink after washing; high values mean tight binding
The target in one test is T1, FEV (Homo sapiens, UniProt Q99581 1-238).
T1 sequence: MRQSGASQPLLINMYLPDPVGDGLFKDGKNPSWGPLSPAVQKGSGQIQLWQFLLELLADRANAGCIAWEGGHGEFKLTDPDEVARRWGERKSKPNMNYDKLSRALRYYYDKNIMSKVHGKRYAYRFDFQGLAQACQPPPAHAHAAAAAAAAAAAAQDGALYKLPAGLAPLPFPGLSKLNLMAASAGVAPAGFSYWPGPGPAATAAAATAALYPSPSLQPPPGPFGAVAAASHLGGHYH
The note with it: protein: recombinant; tags: N-terminal GST; dsDNA, one strand shown. The procedure, abridged:
(§1)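 In yeast, human transcription factors were expressed with a GST fusion, then pulled down on glutathione beads and given DNA barcodes. Pooled with a tag-only sample, they were exposed to 200 nmole of a 16-mer random double-stranded DNA library (Tris/NaCl/DTT/glycerol buffer, room temperature, 30 min), washed, crosslinked with 0.1% formaldehyde, proximity-ligated using BsaI/T4 ligase for 1 h at 37 °C, PCR-amplified and read on an Illumina NextSeq500. Each hexamer's frequency of reads for a factor, divided by the matching frequency for the tag-only sample, gives the binding signal.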

Another test concerns the target ETV5 (Homo sapiens, UniProt P41161 1-510). The note with it: protein: recombinant; tags: N-terminal GST; dsDNA, one strand shown. The procedure, abridged: as §1
Another test deals with HSF1 (Homo sapiens, UniProt Q00613 1-529). The settings on record: protein: recombinant; tags: N-terminal GST; chain copies: 3; dsDNA, one strand shown. The method in brief:
as §1

A further test concerns the target T2, SPIC (Homo sapiens, UniProt Q8N5J4 1-248).
T2 sequence: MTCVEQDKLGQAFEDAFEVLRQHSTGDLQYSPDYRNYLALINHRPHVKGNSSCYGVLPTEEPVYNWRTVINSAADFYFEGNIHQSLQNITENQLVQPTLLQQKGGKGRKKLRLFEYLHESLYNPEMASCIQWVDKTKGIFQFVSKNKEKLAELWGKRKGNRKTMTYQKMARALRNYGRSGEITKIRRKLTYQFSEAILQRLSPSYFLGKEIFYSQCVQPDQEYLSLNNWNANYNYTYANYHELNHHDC
The settings on record: protein: recombinant; tags: N-terminal GST; dsDNA, one strand shown. The method in brief:
as §1

Another test has as its target ELF4 (Homo sapiens, UniProt Q99607 1-663). The settings on record: protein: recombinant; tags: N-terminal GST; dsDNA, one strand shown. The method in brief: as §1
The target of another test is T3, ELK4 (Homo sapiens, UniProt P28324-2 1-405).
T3 sequence: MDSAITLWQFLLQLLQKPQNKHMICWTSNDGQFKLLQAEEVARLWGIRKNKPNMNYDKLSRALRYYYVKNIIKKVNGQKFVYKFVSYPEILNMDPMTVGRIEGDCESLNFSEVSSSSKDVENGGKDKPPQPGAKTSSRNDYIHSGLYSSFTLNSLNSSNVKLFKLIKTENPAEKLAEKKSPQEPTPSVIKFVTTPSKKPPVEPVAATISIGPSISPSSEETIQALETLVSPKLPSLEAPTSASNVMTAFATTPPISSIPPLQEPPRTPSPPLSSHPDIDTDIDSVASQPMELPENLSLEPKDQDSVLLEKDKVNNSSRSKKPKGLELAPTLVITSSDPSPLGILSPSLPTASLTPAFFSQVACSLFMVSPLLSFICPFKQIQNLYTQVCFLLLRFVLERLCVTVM
The settings on record: protein: recombinant; tags: N-terminal GST; dsDNA, one strand shown. The method in brief:
as §1

Another test deals with T4, ETV2 (Homo sapiens, UniProt O00321 1-342).
T4 sequence: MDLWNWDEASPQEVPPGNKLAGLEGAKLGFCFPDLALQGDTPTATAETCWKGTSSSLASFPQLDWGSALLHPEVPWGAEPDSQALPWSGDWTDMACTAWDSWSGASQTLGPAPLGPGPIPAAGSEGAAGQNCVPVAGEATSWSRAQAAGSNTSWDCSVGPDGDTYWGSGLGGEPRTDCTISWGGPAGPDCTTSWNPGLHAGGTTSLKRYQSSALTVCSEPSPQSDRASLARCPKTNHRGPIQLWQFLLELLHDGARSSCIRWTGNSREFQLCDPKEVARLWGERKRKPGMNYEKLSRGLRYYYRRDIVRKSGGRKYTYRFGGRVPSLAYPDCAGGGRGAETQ
The settings on record: protein: recombinant; tags: N-terminal GST; dsDNA, one strand shown. The method in brief: as §1

The target of a further test is T5, ELF3 (Homo sapiens, UniProt P78545 1-371).
T5 sequence: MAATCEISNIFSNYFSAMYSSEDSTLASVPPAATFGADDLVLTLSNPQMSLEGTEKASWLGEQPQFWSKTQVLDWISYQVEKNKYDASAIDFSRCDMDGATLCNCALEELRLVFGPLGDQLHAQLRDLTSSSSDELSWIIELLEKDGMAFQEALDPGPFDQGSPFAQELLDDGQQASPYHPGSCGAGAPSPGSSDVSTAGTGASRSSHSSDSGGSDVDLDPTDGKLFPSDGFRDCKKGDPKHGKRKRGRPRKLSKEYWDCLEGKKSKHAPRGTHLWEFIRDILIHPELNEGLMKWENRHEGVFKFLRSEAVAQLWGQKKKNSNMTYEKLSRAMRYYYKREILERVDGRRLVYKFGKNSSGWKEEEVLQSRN
The note with it: protein: recombinant; tags: N-terminal GST; dsDNA, one strand shown. The procedure, abridged: as §1

In another test the target is CRX (Homo sapiens, UniProt O43186 1-299). The settings on record: protein: recombinant; tags: N-terminal GST; dsDNA, one strand shown. The procedure, abridged: as §1
The next test has as its target ETV1 (Homo sapiens, UniProt P50549 1-477). The settings on record: protein: recombinant; tags: N-terminal GST; dsDNA, one strand shown. The method in brief:
as §1

Chain of ETV5 (P41161 whole entry): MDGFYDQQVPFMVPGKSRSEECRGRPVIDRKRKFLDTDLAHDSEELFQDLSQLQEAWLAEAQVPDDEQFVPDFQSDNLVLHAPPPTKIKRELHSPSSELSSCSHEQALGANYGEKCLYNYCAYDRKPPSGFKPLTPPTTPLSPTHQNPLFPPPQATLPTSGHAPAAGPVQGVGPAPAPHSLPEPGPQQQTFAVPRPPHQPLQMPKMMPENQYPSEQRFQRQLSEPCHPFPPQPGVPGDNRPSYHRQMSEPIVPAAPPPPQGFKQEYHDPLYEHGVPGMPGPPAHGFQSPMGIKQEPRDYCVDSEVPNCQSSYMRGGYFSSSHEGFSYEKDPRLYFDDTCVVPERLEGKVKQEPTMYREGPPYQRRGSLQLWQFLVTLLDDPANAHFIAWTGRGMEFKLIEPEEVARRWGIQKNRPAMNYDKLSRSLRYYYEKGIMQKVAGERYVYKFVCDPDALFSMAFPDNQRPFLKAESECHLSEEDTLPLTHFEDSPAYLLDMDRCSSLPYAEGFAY
Chain of ELF4 (Q99607 whole entry): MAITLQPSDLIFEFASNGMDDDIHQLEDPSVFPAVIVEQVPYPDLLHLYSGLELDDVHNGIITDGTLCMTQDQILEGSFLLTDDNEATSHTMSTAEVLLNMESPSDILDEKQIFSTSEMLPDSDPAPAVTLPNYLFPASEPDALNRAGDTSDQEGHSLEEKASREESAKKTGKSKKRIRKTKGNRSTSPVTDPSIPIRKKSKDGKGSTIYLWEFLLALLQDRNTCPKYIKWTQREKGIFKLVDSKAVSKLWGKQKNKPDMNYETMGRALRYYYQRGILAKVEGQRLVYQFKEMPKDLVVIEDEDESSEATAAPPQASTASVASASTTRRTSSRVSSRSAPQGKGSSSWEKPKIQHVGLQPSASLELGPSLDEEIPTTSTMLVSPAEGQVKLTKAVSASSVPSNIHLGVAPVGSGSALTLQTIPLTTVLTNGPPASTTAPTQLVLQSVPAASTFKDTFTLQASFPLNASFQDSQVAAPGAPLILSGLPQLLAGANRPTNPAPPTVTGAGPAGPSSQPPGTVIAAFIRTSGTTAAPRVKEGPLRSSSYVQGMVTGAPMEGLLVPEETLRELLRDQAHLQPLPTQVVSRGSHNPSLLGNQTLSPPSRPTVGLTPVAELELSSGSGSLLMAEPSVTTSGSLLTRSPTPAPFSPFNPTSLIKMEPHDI
Chain of ETV1 (P50549 whole entry): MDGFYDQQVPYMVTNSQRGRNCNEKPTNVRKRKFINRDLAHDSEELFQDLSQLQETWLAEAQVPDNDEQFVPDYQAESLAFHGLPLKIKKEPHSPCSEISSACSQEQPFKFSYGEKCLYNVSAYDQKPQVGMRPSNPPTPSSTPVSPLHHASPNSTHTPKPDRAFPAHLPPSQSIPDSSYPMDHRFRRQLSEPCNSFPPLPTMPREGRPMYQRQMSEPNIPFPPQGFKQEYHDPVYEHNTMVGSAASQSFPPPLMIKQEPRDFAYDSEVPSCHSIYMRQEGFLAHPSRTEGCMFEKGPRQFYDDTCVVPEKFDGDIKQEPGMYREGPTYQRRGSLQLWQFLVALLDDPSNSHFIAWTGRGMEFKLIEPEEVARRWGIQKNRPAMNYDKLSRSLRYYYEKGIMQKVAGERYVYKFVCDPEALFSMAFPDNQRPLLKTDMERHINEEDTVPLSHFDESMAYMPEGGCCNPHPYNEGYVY
Chain of HSF1 (Q00613 whole entry): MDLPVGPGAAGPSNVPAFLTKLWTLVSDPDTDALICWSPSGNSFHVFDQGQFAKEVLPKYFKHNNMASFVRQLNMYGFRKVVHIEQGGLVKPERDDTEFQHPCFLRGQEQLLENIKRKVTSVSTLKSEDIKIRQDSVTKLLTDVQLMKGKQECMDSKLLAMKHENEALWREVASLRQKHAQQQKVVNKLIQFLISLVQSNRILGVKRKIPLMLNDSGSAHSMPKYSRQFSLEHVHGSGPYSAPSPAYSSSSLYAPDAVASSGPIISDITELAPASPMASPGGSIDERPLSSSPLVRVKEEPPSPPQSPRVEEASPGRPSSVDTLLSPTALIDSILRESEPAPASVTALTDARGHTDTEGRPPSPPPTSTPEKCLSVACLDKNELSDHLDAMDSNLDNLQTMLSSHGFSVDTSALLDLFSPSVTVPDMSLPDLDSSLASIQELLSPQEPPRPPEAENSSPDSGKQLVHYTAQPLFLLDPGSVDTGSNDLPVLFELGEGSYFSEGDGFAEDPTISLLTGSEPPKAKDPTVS
Chain of CRX (O43186 whole entry): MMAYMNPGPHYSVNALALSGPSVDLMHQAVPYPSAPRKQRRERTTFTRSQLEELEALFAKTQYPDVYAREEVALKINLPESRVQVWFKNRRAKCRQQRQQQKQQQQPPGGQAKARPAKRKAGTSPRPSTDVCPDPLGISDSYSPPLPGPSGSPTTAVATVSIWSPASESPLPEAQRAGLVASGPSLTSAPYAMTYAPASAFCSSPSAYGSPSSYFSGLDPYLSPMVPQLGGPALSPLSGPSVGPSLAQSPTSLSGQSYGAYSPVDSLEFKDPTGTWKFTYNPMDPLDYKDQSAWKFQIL

Turning to AATGGT, the binding signal with FEV was 1.27 fold enrichment (6-mer frequency, TF over GST control); in the test with ETV5, 1.46 fold enrichment (6-mer frequency, TF over GST control); with HSF1 it was 1.05 fold enrichment (6-mer frequency, TF over GST control); with SPIC, 1.35 fold enrichment (6-mer frequency, TF over GST control); with ELF4, 1.43 fold enrichment (6-mer frequency, TF over GST control); in the test with ELK4, 1.38 fold enrichment (6-mer frequency, TF over GST control). Moreover, the binding signal was 1.32 fold enrichment (6-mer frequency, TF over GST control) with ETV2; 1.25 fold enrichment (6-mer frequency, TF over GST control) in the test with ELF3; 1.1 fold enrichment (6-mer frequency, TF over GST control) with CRX; 1.43 fold enrichment (6-mer frequency, TF over GST control) with ETV1.
Turning to ATTCTA, the binding signal is 1.14 fold enrichment (6-mer frequency, TF over GST control) with FEV; 1.16 fold enrichment (6-mer frequency, TF over GST control) in the test with ETV5; 3.09 fold enrichment (6-mer frequency, TF over GST control) with HSF1; 1.26 fold enrichment (6-mer frequency, TF over GST control) with SPIC; 1.2 fold enrichment (6-mer frequency, TF over GST control) with ELF4; 1.32 fold enrichment (6-mer frequency, TF over GST control) in the test with ELK4. The binding signal was 1.26 fold enrichment (6-mer frequency, TF over GST control) with ETV2; 1.24 fold enrichment (6-mer frequency, TF over GST control) with ELF3; 1.84 fold enrichment (6-mer frequency, TF over GST control) with CRX; 1.2 fold enrichment (6-mer frequency, TF over GST control) with ETV1.
As to CTGGTA, the binding signal with FEV is 1.23 fold enrichment (6-mer frequency, TF over GST control); with ETV5 it was 1.25 fold enrichment (6-mer frequency, TF over GST control); with HSF1, 1.75 fold enrichment (6-mer frequency, TF over GST control); with SPIC, 1.28 fold enrichment (6-mer frequency, TF over GST control); in the test with ELF4, 1.4 fold enrichment (6-mer frequency, TF over GST control); in the test with ELK4, 1.29 fold enrichment (6-mer frequency, TF over GST control). Besides, the binding signal with ETV2 is 1.41 fold enrichment (6-mer frequency, TF over GST control); with ELF3 it was 1.2 fold enrichment (6-mer frequency, TF over GST control); with CRX it was 1.38 fold enrichment (6-mer frequency, TF over GST control); with ETV1, 1.24 fold enrichment (6-mer frequency, TF over GST control).
Regarding ATCCTA, the binding signal was 1.32 fold enrichment (6-mer frequency, TF over GST control) with FEV; 1.37 fold enrichment (6-mer frequency, TF over GST control) with ETV5; 1.61 fold enrichment (6-mer frequency, TF over GST control) with HSF1; 1.44 fold enrichment (6-mer frequency, TF over GST control) in the test with SPIC; 1.32 fold enrichment (6-mer frequency, TF over GST control) with ELF4; 1.26 fold enrichment (6-mer frequency, TF over GST control) with ELK4. Besides, the binding signal with ETV2 is 1.41 fold enrichment (6-mer frequency, TF over GST control); in the test with ELF3, 1.24 fold enrichment (6-mer frequency, TF over GST control); with CRX, 2.19 fold enrichment (6-mer frequency, TF over GST control); with ETV1 it was 1.32 fold enrichment (6-mer frequency, TF over GST control).
In the case of GATATA, the binding signal with FEV is 1.08 fold enrichment (6-mer frequency, TF over GST control); with ETV5, 1.13 fold enrichment (6-mer frequency, TF over GST control); in the test with HSF1 it was 1.09 fold enrichment (6-mer frequency, TF over GST control); with SPIC it was 1.13 fold enrichment (6-mer frequency, TF over GST control); in the test with ELF4, 1.06 fold enrichment (6-mer frequency, TF over GST control); with ELK4 it was 1.18 fold enrichment (6-mer frequency, TF over GST control). For the same sequence, the binding signal was 1.19 fold enrichment (6-mer frequency, TF over GST control) with ETV2; 1.33 fold enrichment (6-mer frequency, TF over GST control) with ELF3; 1.19 fold enrichment (6-mer frequency, TF over GST control) with CRX; 1.08 fold enrichment (6-mer frequency, TF over GST control) with ETV1.
As for CTATCT, the binding signal with FEV was 1.34 fold enrichment (6-mer frequency, TF over GST control); with ETV5 it was 1.22 fold enrichment (6-mer frequency, TF over GST control); in the test with HSF1 it was 1.4 fold enrichment (6-mer frequency, TF over GST control); with SPIC it was 1.34 fold enrichment (6-mer frequency, TF over GST control); in the test with ELF4 it was 1.34 fold enrichment (6-mer frequency, TF over GST control); in the test with ELK4, 1.15 fold enrichment (6-mer frequency, TF over GST control). Further, the binding signal with ETV2 was 1.39 fold enrichment (6-mer frequency, TF over GST control); with ELF3, 1.29 fold enrichment (6-mer frequency, TF over GST control); with CRX, 1.4 fold enrichment (6-mer frequency, TF over GST control); in the test with ETV1, 1.24 fold enrichment (6-mer frequency, TF over GST control).
ATGACC: the binding signal with FEV is 1.63 fold enrichment (6-mer frequency, TF over GST control); in the test with ETV5, 1.54 fold enrichment (6-mer frequency, TF over GST control); with HSF1, 1.42 fold enrichment (6-mer frequency, TF over GST control); with SPIC, 1.38 fold enrichment (6-mer frequency, TF over GST control); with ELF4, 1.66 fold enrichment (6-mer frequency, TF over GST control); in the test with ELK4, 1.54 fold enrichment (6-mer frequency, TF over GST control). For the same sequence, the binding signal was 1.76 fold enrichment (6-mer frequency, TF over GST control) with ETV2; 1.63 fold enrichment (6-mer frequency, TF over GST control) with ELF3; 1.31 fold enrichment (6-mer frequency, TF over GST control) with CRX; 1.62 fold enrichment (6-mer frequency, TF over GST control) with ETV1.
